The campaign covered roughly 310,000 compounds. About 14,000 (4.5%) showed an effect of 50% or more. Effects have a minus sign here. This excerpt belongs to a sample that is enriched for strong results.
biological target: human ether-à-go-go-related gene (hERG) potassium channel (human, UniProt Q12809); test: primary screen, population patch clamp on CHO cells stably expressing hERG; higher = less effect of the substance
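Also: peak tail current of the secondary pulse compared with the same well before compound.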

human ether-à-go-go-related gene (hERG) potassium channel, sequence (Q12809 whole entry, looked up): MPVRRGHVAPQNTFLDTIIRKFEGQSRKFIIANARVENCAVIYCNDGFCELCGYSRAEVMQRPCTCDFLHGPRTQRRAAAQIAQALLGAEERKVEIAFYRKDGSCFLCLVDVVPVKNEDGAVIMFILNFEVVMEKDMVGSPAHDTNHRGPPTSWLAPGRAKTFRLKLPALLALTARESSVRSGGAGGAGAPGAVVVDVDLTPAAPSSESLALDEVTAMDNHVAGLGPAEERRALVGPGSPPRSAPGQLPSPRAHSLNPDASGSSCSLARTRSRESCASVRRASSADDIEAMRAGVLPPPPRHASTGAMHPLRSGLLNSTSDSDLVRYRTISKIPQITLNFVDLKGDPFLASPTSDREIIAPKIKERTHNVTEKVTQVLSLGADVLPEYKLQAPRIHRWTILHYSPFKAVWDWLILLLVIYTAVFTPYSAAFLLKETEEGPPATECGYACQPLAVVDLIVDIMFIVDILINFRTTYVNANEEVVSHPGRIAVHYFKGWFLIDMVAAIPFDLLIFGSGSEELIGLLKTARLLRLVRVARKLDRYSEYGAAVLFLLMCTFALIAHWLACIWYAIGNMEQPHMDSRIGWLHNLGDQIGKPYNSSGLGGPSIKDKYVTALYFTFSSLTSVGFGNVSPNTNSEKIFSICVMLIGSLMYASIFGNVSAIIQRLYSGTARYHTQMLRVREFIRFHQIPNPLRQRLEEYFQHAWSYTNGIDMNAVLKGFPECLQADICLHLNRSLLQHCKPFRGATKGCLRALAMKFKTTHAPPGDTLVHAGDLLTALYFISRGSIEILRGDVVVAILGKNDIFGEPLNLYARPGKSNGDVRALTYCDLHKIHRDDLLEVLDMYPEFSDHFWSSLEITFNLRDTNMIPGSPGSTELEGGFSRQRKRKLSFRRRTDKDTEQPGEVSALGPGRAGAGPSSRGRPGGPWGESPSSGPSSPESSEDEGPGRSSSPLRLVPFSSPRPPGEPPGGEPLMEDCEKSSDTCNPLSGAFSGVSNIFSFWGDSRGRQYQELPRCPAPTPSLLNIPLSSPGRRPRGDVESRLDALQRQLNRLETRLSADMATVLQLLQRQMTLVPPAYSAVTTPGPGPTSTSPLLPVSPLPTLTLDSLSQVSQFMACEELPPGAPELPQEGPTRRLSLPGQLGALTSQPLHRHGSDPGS

Structure (SMILES)	hERG current change (%, negative = inhibition) at 10uM [%]
CCCC(=O)N(c1ccc(C(=O)O)cc1)c1nc(-c2ccccc2)c(C)s1	14.2
COc1ccc(Cl)cc1NC(=O)c1nnn(CC(=O)Nc2ccc(OC)c(OC)c2)c1N	15.1
Cc1ncc(CN2CCC(C(=O)Nc3cccc(-c4cscn4)c3)CC2)cn1	-11.9
COc1ccc(C(=O)C2CCCN(Cc3cn[nH]c3-c3ccccc3)C2)cc1OC (stereo not drawn)	-74
CN1CCN(C(=O)c2ccc(CSc3nc4ccncc4n3Cc3ccc(F)cc3)cc2)CC1	0.727
O=C(c1ccc(Br)cc1)N1CCC(C(=O)N2CCN(Cc3ccccc3)CC2)CC1	-60.1
O=C(CNC(=O)c1cccc(F)c1)OCC(=O)N1CCCc2ccccc21	-0.321
COc1ccccc1C(=O)Nc1ccc2nc3n(c(=O)c2c1)CCCC3	-36.3
COc1cc2c(cc1OC)C(COc1ccc(F)cc1)N(C(C)=O)CC2 (stereo not drawn)	-11.9
COc1ccc(S(=O)(=O)NCC2CCCN(Cc3ccccc3C)C2)cc1 (stereo not drawn)	-12.3
Cc1ccc(C2=NOC(=O)/C2=C\c2ccc(C)o2)cc1	6.75
O=C(COc1ccc(C(=O)c2ccccc2)cc1)NC1CCCCCC1	-21.9
O=C1c2ccc3c4c(ccc(c24)C(=O)N1c1ccc(O)cc1)C(=O)N(c1ccc(O)cc1)C3=O	23.3
Cc1ccc(CNc2cc(C(=O)O)ccc2C)s1	19.2
CCN(CC)C(=O)c1ccc2c(c1)C1C(Cl)C(Sc3ccccc3[N+](=O)[O-])CC1C(C(=O)O)N2 (stereo not drawn)	-59.3
O=C(NCC(=O)N1CCC2(CC1)NCCc1[nH]cnc12)c1cccc(Cl)c1	12.5
O=C(c1ccc([N+](=O)[O-])s1)N1CCc2ccccc2C1	13
Cc1cc(C)c(C#N)c(N2CCSCC2)n1	4.36
COc1ccc(-n2cnc3cc(C(=O)NCC4CCCO4)ccc32)cc1 (stereo not drawn)	-17.9

Structure (SMILES)	hERG current change (%, negative = inhibition) at 10uM [%]
COC(=O)C(NNc1ccccc1C)(NC(=O)c1ccc(F)cc1)C(F)(F)F (stereo not drawn)	-1.2
Cc1ccc(-n2cc(CNCCN3CCOC3=O)c(-c3ccc(F)cc3)n2)cc1	-63.2
O=C1OCCC1Sc1nc2ccccc2c(=O)n1Cc1ccc(F)cc1 (stereo not drawn)	-75.5
N#C/C(=C\c1c(N2CCC(C(N)=O)CC2)nc2ccccn2c1=O)S(=O)(=O)c1ccccc1	-4.45
Cc1c(CN2CCc3c([nH]c4ccccc34)C2CC(C)C)cnn1C (stereo not drawn)	-36
COC(=O)c1ccc(CN2CCN(Cc3ccc(F)cc3)C(CCO)C2)cc1 (stereo not drawn)	10.1
CCCCN(CC)C(=S)Nc1ccc2nc3n(c(=O)c2c1)CCCCC3	-59
C#Cc1ccc([C@H]2C=C(C(=O)N3CCOCC3)O[C@@H](OCC)[C@@H]2CCCO)cc1	6.65
COc1ccc(C(=O)OCC(=O)c2cc(C)n(CC3CCCO3)c2C)cc1[N+](=O)[O-] (stereo not drawn)	-42.9
COCCCNC(=O)CN(C1CCCCC1)S(=O)(=O)c1ccc(C)cc1	-0.742
Fc1ccc(C(CCNCc2cccs2)c2ccco2)cc1 (stereo not drawn)	-66.8
Cc1cc(C(C)(C)C)ccc1OCCN(C)C	-7.47
CN1CCN(NS(=O)(=O)c2ccc(Cl)cc2)CC1	19.4
COC(=O)C1CCN(CCCOc2ccc(CN3CCN(c4ccc([N+](=O)[O-])cc4)CC3)cc2)CC1	-74.3
CC1=C[C@@H](C)[C@@H](c2ccc(C(F)(F)F)cc2)OC1=O	7.01
O=C(COc1ccccc1)Nc1cccc(-c2nc3ccccc3[nH]2)c1	-67
Cc1cc(C(=O)OCC(=O)NCc2ccc3c(c2)OCO3)c2ccccc2n1	-27.5
COc1ccc(/C=C2\CCn3c2nc2cc(C(=O)O)ccc2c3=O)cc1	9.07
O=S(=O)(Nc1nc2ccccc2nc1NCc1ccco1)c1cccs1	4.13

Structure (SMILES)	hERG current change (%, negative = inhibition) at 10uM [%]
COc1cccc(OC)c1OCCCNC1CCCC1.O=C(O)C(=O)O	-7.84
COc1ccccc1-c1nn(-c2ccccc2)cc1C(=O)N1CCN(C(=O)c2ccco2)CC1	-36
CC1CCC(NS(=O)(=O)c2ccc(N3CCCC3=O)cc2)CC1 (stereo not drawn)	1.51
c1ccc(-c2cnc(-c3ccccc3)nc2)cc1	13.4
CC(C)(C)NC(=O)N1CCCN(c2ccc(C(F)(F)F)cn2)CC1	-0.47
CCCn1ncc(CN2CCC(n3nccc3NC(=O)c3ccccc3OC)CC2)c1C	-79.2
CC(C)(O)C#Cc1ccc(C(=O)NCCc2ccc(S(N)(=O)=O)cc2)cc1	13.6
S=C(NCCN(C1CCCCC1)C1CCCC1)Nc1cccc(Cl)c1	-71.3
Cn1c(SCC(=O)Nc2ccc(Cl)cc2F)nnc1-c1ccco1	-59.4
COc1cc(N/C(N)=N/c2nc(C)cc(C)n2)cc(OC)c1	-49.8
CCn1c(SCC(=O)N/N=C/C(C)=C/c2ccco2)nnc1-c1ccccc1	-55.1
CSc1ncc(CN2CCC(C(=O)Nc3cccc(-c4cscn4)c3)CC2)cn1	-35.7
CS(=O)(=O)N(CC(=O)Nc1ccc(F)cc1)C1CCCCC1	12.6
CN(Cc1nc(-c2cccc(Cl)c2)no1)C1CCOCC1	-22.7
COc1cccc(CN(C(=O)c2cccc(OC)c2)C2CCS(=O)(=O)C2)c1 (stereo not drawn)	-7.02
COc1ccc(NC(=O)CN(C)CC(=O)Nc2sc3c(c2C#N)CCC3)cc1	0.0459
N#Cc1c(N(CCO)CCO)nc(N)c2c(N)nc3c(c12)CC(=O)N3CC1CCCO1 (stereo not drawn)	10
CCCCn1c(NCc2ccc3c(c2)OCO3)nc2ccccc21	-61
COc1ccc(Cl)c(NCCC(=O)O)c1	15.5

Reference: PMC4336329 (PLoS ONE, 2015)
